The results in this text go back to PubChem BioAssay (NCATS).

What all share (experiment): Primary qHTS to identify gynecologic anti-cancer compounds using libraries of approved drugs and bioactive compounds (AID 1345084); note: nearly all actives have a fitted effect of over 55% in size
Assay [1] deals with C33A. As to conditions: Gynecologic cancer cell panel viability, ATPlite luminescence, 48 h; series mostly up to 57.5 µM. In outline: (§1)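 Five-concentration response, 48 h; readout is ATP-driven luciferase luminescence.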
For orientation: In ATP-based viability assays light output follows the ATP content of the culture.

Assay [2] concerns CASKI. Conditions: Gynecologic cancer cell panel viability, ATPlite luminescence, 48 h; series mostly up to 57.5 µM. A digest of the protocol: as §1
Assay [3] relates to Es-2. As to conditions: Gynecologic cancer cell panel viability, ATPlite luminescence, 48 h; series mostly up to 57.5 µM. In outline: as §1
In assay [4] the test system is HeLa. As to conditions: Gynecologic cancer cell panel viability, ATPlite luminescence, 48 h; series mostly up to 57.5 µM. A digest of the protocol:
as §1

Assay [5] deals with Hek293T. As to conditions: Gynecologic cancer cell panel viability, ATPlite luminescence, 48 h, control line for the selectivity index; series mostly up to 57.5 µM. A digest of the protocol:
as §1

For assay [6], the system named is JEG-3. As to conditions: Gynecologic cancer cell panel viability, ATPlite luminescence, 48 h; series mostly up to 57.5 µM. In outline:
as §1

The subject of assay [7] is OV90. Conditions: Gynecologic cancer cell panel viability, ATPlite luminescence, 48 h; series mostly up to 57.5 µM. A digest of the protocol: as §1
In assay [8] the test system is PA-1. As to conditions: Gynecologic cancer cell panel viability, ATPlite luminescence, 48 h; series mostly up to 57.5 µM. A digest of the protocol: as §1
Assay [9] relates to SKOV3. Conditions: Gynecologic cancer cell panel viability, ATPlite luminescence, 48 h; series mostly up to 57.5 µM. In outline:
as §1

In assay [10] the test system is Tov-21-G. Conditions: Gynecologic cancer cell panel viability, ATPlite luminescence, 48 h; series mostly up to 57.5 µM. A digest of the protocol:
as §1

Assay [11] deals with Tov112D. Conditions: Gynecologic cancer cell panel viability, ATPlite luminescence, 48 h; series mostly up to 57.5 µM. A digest of the protocol: as §1

Results filed as inconclusive are left out. A number with no mark means an inactive call. The source made the active and inactive calls. Calls come from the whole dose curve; as a rule, active = well fitted cell-killing curve with a large enough effect; inconclusive = small, poorly fitted or top-dose-only effect, or effect the other way; inactive = flat fitted curve, though single readings scatter.
% is set by controls: 0 for no effect and ±100 for the full control effect; potency is the fitted concentration of half-maximal effect.

Turning to `O=[N+]([O-])c1cn2c(n1)OCC(OCc1ccc(OC(F)(F)F)cc1)C2` (stereo not given), the Potency result in assay [1], in [2], in assay [3], in assay [4], in assay [5] and in [6] was “inactive” throughout. The Potency result in assay [7], in [8], in [9], in assay [10] and in assay [11] was “inactive” throughout.

As to `CC1(C)CC[C@]2(C(=O)O)[C@H](O)C[C@]3(C)C(=CCC4[C@@]5(C)CC[C@H](O[C@@H]6O[C@H](CO[C@@H]7OC[C@H](O)[C@H](O)[C@H]7O[C@@H]7OC[C@@H](O)[C@H](O)[C@H]7O)[C@@H](O)[C@H](O)[C@H]6O[C@@H]6O[C@H](CO)[C@@H](O)[C@H](O)[C@H]6O)C(C)(C)C5CC[C@]43C)[C@@H]2C1` (stereo not given in full), the activity change, negative = cytotoxicity was -1.17% [at 11.6 µM] in assay [1]; 15.8% [at 11.6 µM] in [2]; -1.47% [at 11.6 µM] in [3]; 4.13% [at 11.6 µM] in [4]; 5.35% [at 11.6 µM] in assay [5]; 8.72% [at 11.6 µM] in assay [6]. Moreover, the activity change, negative = cytotoxicity is 15.1% [at 11.6 µM] in assay [7]; -2.35% [at 11.6 µM] in [8]; 21.8% [at 11.6 µM] in assay [9]; -13.8% [at 11.6 µM] in [10]; 1.64% [at 11.6 µM] in [11].

Consider `O=C(Nc1ccc(S(=O)(=O)Nc2ccccc2Cl)c(Cl)c1)c1ccccn1`, for which the Potency entry in assay [1], in assay [2], in assay [3], in [4], in assay [5] and in assay [6] was “inactive” throughout. For the same compound, the Potency result in assay [7], in assay [8], in assay [9], in assay [10] and in assay [11] was “inactive” each time.

With `COc1cc2c(c(OC)c1CC=C(C)C)C[C@H](c1ccc(O)cc1O)CO2`, the Potency result in assay [1], in assay [2], in [3], in assay [4], in [5] and in assay [6] was “inactive” in each case. In addition, the Potency entry in assay [7], in assay [8], in [9], in assay [10] and in [11] was “inactive” throughout.

On to `CC/C=C\CCO[C@@H]1O[C@H](CO[C@@H]2OC[C@H](O)[C@H](O)[C@H]2O)[C@@H](O)[C@H](O)[C@H]1O`, for which the Potency entry in assay [1], in assay [2], in [3], in assay [4], in assay [5] and in [6] was “inactive” in each case. For the same compound, the Potency result in assay [7], in assay [8], in assay [9], in assay [10] and in assay [11] was “inactive” each time.

`COc1cc(/C=C/C=O)cc(OC)c1O[C@@H]1O[C@H](CO)[C@@H](O)[C@H](O)[C@H]1O`: the Potency entry in assay [1], in [2], in assay [3], in [4], in assay [5] and in assay [6] was “inactive” each time. In addition, the Potency entry in [7], in [8], in assay [9], in assay [10] and in assay [11] was “inactive” throughout.

`C[C@@H]1CC[C@]2(C(=O)OC3OC(CO)C(O)C(O)C3O)CC[C@]3(C)C(=CCC4[C@@]5(C)CC[C@H](O)[C@](C)(C(=O)O)C5CC[C@]43C)C2[C@]1(C)O` (stereo not given in full): the Potency entry in assay [1], in assay [2], in [3], in assay [4], in [5] and in assay [6] was “inactive” each time. In addition, the Potency entry in [7], in assay [8], in [9], in [10] and in assay [11] was “inactive” in each case.

In the case of `COc1c2ccoc2cc2oc(CO[C@@H]3O[C@H](CO)[C@@H](O)[C@H](O)[C@H]3O)cc(=O)c12`, the Potency entry in assay [1], in assay [2], in [3], in assay [4], in assay [5] and in assay [6] was “inactive” in each case. Further, the Potency entry in assay [7], in assay [8], in [9], in assay [10] and in assay [11] was “inactive” each time.

With `C/C=C/C=C/C(=O)N1CC[C@]23c4ccccc4N[C@H]4N(C)c5cccc6c5[C@@]42CCN([C@H]6C2OC2(C)C)[C@H]13` (stereo not given in full), the Potency result in [1], in assay [2], in assay [3], in [4], in assay [5] and in [6] was “inactive” throughout. The Potency entry in assay [7], in [8], in assay [9], in assay [10] and in [11] was “inactive” each time.

As for `COc1ccc(C(=O)C2CCN(CC(=O)N(Cc3nc4c(c(=O)[nH]3)COCC4)CC3CC3)CC2)cc1`, the Potency result in assay [1], in assay [2], in assay [3], in assay [4], in assay [5] and in assay [6] was “inactive” throughout. In addition, the Potency result in assay [7], in [8], in [9], in [10] and in assay [11] was “inactive” each time.

Consider `C[C@H](Oc1ccc(S(C)(=O)=O)cc1C(=O)N1CCN(c2ncc(C(F)(F)F)cc2F)CC1)C(F)(F)F`, for which the Potency entry in assay [1], in [2], in assay [3], in [4], in assay [5] and in assay [6] was “inactive” each time. For the same compound, the Potency result in assay [7], in assay [8], in assay [9], in assay [10] and in assay [11] was “inactive” each time.

Take `CCc1c(C)nc2c(-c3cnn(-c4cc(CO)ccn4)c3)c[nH]n2c1=O`: the Potency result in assay [1], in [2], in assay [3], in assay [4], in assay [5] and in assay [6] was “inactive” throughout. The Potency result in assay [7], in [8], in assay [9], in assay [10] and in assay [11] was “inactive” in each case.

On to `O=C(O)/C=C/c1ccc(-c2ccc(O)c(C34CC5CC(CC(C5)C3)C4)c2)cc1`, for which the Potency in assay [1] is 1580 nM (active); in assay [2], 1780 nM (active); in [3], 631 nM (active); in assay [4], 8910 nM (active); in assay [5] it was 2000 nM (active); in [6] it was 2820 nM (active). Also, the Potency in assay [7] is 10000 nM (active); in [8] it was 2240 nM (active); in assay [9], 631 nM (active); in assay [10] it was 794 nM (active); in [11], 1410 nM (active).

Consider `COC(=O)C1=CO[C@@H](O[C@@H]2O[C@H](CO)[C@@H](O)[C@H](O)[C@H]2O)C2C1C(=O)C[C@H]2C` (stereo not given in full), for which the Potency entry in assay [1], in assay [2], in assay [3], in assay [4], in assay [5] and in [6] was “inactive” throughout. Moreover, the Potency entry in assay [7], in assay [8], in [9], in assay [10] and in [11] was “inactive” in each case.

For `CC12CCC(=O)C=C1C(O)CC1C2C(O)CC2(C)C1CC[C@]2(O)C(=O)CO` (stereo not given in full), the activity change, negative = cytotoxicity in assay [1] is 4.59% [at 11.6 µM]; in [2], -0.604% [at 11.6 µM]; in assay [3], 1.39% [at 11.6 µM]; in assay [4] it was 6.62% [at 11.6 µM]; in assay [5] it was 5.48% [at 11.6 µM]; in assay [6] it was 6.5% [at 11.6 µM]. Further, the activity change, negative = cytotoxicity in [7] is 9.39% [at 11.6 µM]; in [8], -1.22% [at 11.6 µM]; in assay [9], -0.607% [at 11.6 µM]; in [10], -3.93% [at 11.6 µM]; in assay [11] it was 12.3% [at 11.6 µM].
